Screening data from PubChem BioAssay.
VP16 counter: Gal4-VP16 reporter inhibition counter-screen; AID 2546; Drosophila S2 Gal4-VP16 UAS-luciferase, luminescence, 20 h; Potency, µM (doses to about 53.6 µM), for inactives: at the highest dose activity, negative = inhibition, usual class: inhibitors; 3.5% of 310,000 active;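 also: Gal4-VP16 expression switched on by copper sulfate through the metallothionein promoter; nearly all actives have a fitted effect of over 50% in size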
RORg inh: ROR gamma (mouse) transcription inhibition; P51450; Drosophila S2 Gal4-RORgamma UAS-luciferase reporter, 20 h; Potency, µM (doses to about 53.6 µM), for inactives: at the top dose activity change, negative = inhibition, hits mostly inhibitors; 5.4% of 310,000 active; AID 2551; also: nearly all actives have a fitted effect of over 60% in size
Target sequence (P51450 whole entry, looked up, the tested form may be a part): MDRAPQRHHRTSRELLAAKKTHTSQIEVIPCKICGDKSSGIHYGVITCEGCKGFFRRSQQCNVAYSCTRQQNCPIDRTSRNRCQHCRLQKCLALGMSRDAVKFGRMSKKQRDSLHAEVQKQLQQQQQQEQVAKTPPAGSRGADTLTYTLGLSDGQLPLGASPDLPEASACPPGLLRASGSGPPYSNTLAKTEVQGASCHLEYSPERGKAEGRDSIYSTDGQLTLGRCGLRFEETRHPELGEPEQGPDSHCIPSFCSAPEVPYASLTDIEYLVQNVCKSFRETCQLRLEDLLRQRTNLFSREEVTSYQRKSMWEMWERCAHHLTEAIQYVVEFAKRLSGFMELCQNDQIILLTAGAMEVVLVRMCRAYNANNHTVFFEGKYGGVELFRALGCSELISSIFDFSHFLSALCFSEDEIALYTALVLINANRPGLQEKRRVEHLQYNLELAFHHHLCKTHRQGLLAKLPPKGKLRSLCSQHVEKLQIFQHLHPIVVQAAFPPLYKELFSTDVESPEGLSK
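Stably transfected Drosophila Schneider cells are the test system, with ROR gamma fused to Gal4 and luciferase under UAS control; luminescence is read after 20 hr of 700 uM copper sulfate induction at ambient temperature.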
TDP1 cell CPT: DT40-hTDP1 cell growth loss with CPT; chicken DT40 Tdp1-/-;hTDP1 cells + 20 nM CPT, ATP luminescence, 48 h; Potency, µM (top dose mostly 46.2 µM), without a hit: top-dose activity change, negative = growth inhibition, hits mostly inhibitors; 12% of 420,000 active; AID 686979; also: nearly all actives have a fitted effect of over 55% in size
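Chicken DT40 Tdp1-/- cells stably complemented with human TDP1 were seeded at 400 cells/well in medium containing 20 nM camptothecin, exposed to pin-transferred compounds, and grown at 37 °C for at least 48 hr. Viability was read as ATP luminescence.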
TDP1 block: inhibitors of human tyrosyl-DNA phosphodiesterase TDP1 | Potency, µM (series often up to 130 µM), for inactives: at the top dose activity change, negative = inhibition, most hits filed as inhibitors | Q9NUW8 | 0.28% of 350,000 active | recombinant TDP1, AlphaScreen DNA substrate cleavage; also: nearly all actives have a fitted effect of over 40% in size
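Steps: enzyme plus compound, 15 min RT; add biotin/phosphotyrosine-FITC oligonucleotide (15 nM final), react 5 min; add donor/acceptor beads (10 ug/ml final), 10 min; read AlphaScreen. Tdp1 at 1 nM final.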
DT40 TDP1 no CPT: qHTS for Inhibitors of human tyrosyl-DNA phosphodiesterase 1 (TDP1): qHTS in cells in absence of CPT | DT40 Tdp1-/- hTDP1 cells, no CPT, ATP luminescence, 48 h | Potency, µM (series often up to 46.2 µM), for the others: top-dose activity change, negative = growth inhibition, most hits filed as inhibitors | 15% of 420,000 active | AID 686978, 2013; also: nearly all actives have a fitted effect of over 55% in size
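Growth of hTDP1-complemented DT40 Tdp1-knockout cells is measured by ATP luminescence after at least 48 hr compound exposure at 37 °C, with DMSO substituting for the 20 nM CPT used in the parallel screen.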
* hit, by the source's call; u = inconclusive; x = no result given; [ ] = another dose, or the depositor's remark. Only some compounds are listed: those with a hit (about 19% of all), similar ones and a draw of the others. Calls follow the shape of the dose curve; as a rule, active = well fitted curve in the direction sought with a large enough effect; inconclusive = small, poorly fitted or top-dose-only effect, or another doubt; inactive = no such curve, though single readings can be large; an effect the other way counts as inactive or inconclusive. % is scaled to controls: 0 for no effect and ±100 for the full control effect; potency is read from the fitted curve at half-maximal effect.

SMILES | VP16 counter | RORg inh | TDP1 cell CPT | TDP1 block | DT40 TDP1 no CPT
Cc1nc2c3ccccc3nc(NNC(=O)CCC(=O)N3CCCC(C)C3)n2n1 (configuration not stated) | 8% | 2% | -1% | 4% | -17%
COC(=O)c1ccc(C(NC(=O)OCc2ccccc2)/C(=C/[C@@H](C)C(=O)NCc2ccc(OC)c(OC)c2)c2cccnc2)cc1 (some centres not stated) | -10% | 3% | x | 5% | x
COCCN(Cc1cc2cc(C)cc(C)c2nc1Cl)C(=O)Nc1ccccc1 | 9% | u | 4.6µM* | 0% | 3.3µM*
CCOC(=O)C1(CCCc2ccccc2)CCN(C(=O)CCN2CCCCC2=O)CC1 | 22% | u | u | -1% | 16µM*
N#Cc1c(N)nc(SCc2ccccc2)c(C#N)c1-c1ccco1 | 7.9µM* | u | u | 0% | u
CCSc1nnc(NC(=O)C(C)Sc2nc3ccccc3[nH]2)s1 (configuration not stated) | u | -10% | u | -9% | u
CCN(CC)C(=O)CSC1=C(C#N)C(c2cccs2)C=C(C)N1 (configuration not stated) | 6% | -10% | u | -2% | 23µM*
COc1ccc(NC(=O)CSC2=Nc3ccccc3C3=NC(CCC(=O)NCc4cccs4)C(=O)N23)cc1 (configuration not stated) | x | x | u | 1% | u
COc1ccc(-c2noc(CSc3nnc(Cc4ccccc4)n3-c3ccccc3)n2)cc1OC | x | x | 23µM* | 10% | 13µM*
CCOC(=O)c1ccccc1Nc1cc(C)nc2nc(-c3ccco3)nn12 | x | x | u | 4% | 16µM*
CC(C=NNC(=O)C(=O)NN=CC(C)=Cc1ccccc1)=Cc1ccccc1 | x | x | u | x | -28%
O=C(CSc1nnc(CNc2ccc(Cl)cc2)o1)Nc1nc2ccccc2s1 | u | 14µM* | -25% | 6% | u
Fc1ccc(NC(=S)N2N=CCC2c2ccccc2)cc1 (configuration not stated) | 7.9µM* | 3.5µM* | -3% | 7% | 5%
COc1ccc(OC)c(NC(=O)CSc2nc3n[nH]c(C)c3c(=N)n2-c2cccc(Cl)c2C)c1 | -14% | 30% | u | 5% | 16µM*
Cc1cc(C(=O)Nc2sc3c(c2C#N)CCCC3)no1 | u | u | u | -1%[56.1 µM] | u
Cc1ccc(C)c(NC2=C(c3ccc(C(F)(F)F)cc3)C(=O)c3ccccc32)c1 | x | x | 5.8µM* | 8% | 5.8µM*
CN(NC(=O)C(C)(C)C)c1nc(-c2ccccc2)nnc1C(F)(F)F | 1% | 1% | u | 6% | -29%
FC(F)(F)c1ccc(CN2C[C@@H]3C(c4ccc(C(F)(F)F)cc4)C4(c5cccnc5)CC3(C4)[C@H]2c2ccccc2)cc1 (some centres not stated) | -6% | -19% | 15µM* | 3% | 15µM*
Cc1cc(Oc2nc3ccccn3c(=O)c2/C=C(\C#N)C(=O)NC2CCS(=O)(=O)C2)ccc1Cl (configuration not stated) | -2% | -8% | -25% | 6% | 16µM*
COC(=O)[C@H](CC(C)C)NS(=O)(=O)N[C@@H](CC(C)C)C(=O)OC | x | x | u | 1% | -10%
CCC(C)N1C(=O)S/C(=C/c2ccc3c(c2)n(C)c(=O)n3C)C1=O (configuration not stated) | -10% | -13% | 23µM* | 5% | 23µM*
CC(OC(=O)CCC(=O)N1CCN(S(=O)(=O)c2ccc3ccccc3c2)CC1)C(=O)NC(N)=O (configuration not stated) | -1% | 7% | 4% | 5% | 1%
COC(=O)c1c(NC(=O)/C=C/c2ccc(OC)cc2)sc2c1CCC2 | x | x | 10% | 0% | -2%
CN(C)CCNc1oc(-c2ccc(COc3ccc(Cl)cc3)o2)nc1C#N | x | x | 16µM* | 5% | 8.2µM*
Cc1ccc(S(=O)(=O)N2CCN(C(=O)CN3CCOCC3)C2)cc1 | 0% | -20% | 12% | 6% | 3%
O=C1C[C@@H]2c3c(cccc3CN1Cc1ccc(F)cc1)C[C@@H](O)[C@H]2O | x | x | 10% | 0% | -2%
c1ccc(-c2ccnc3nc(N4CCN(c5ccccc5)CC4)nn23)cc1 | -2% | 41% | 18µM* | 1% | 21µM*
COc1ccc(C2c3[nH]c4ccccc4c3C[C@H]3C(=O)N(c4ccccc4C(=O)N4CCC[C@@H]4C(=O)O)C(=O)N23)cc1 (some centres not stated) | x | x | -2% | x | -1%
Cc1cccc(NC(=O)c2ccc([N+](=O)[O-])s2)c1C | u | -34% | 15µM* | -5% | 21µM*
COC(=O)c1ccccc1NC(=O)C1CCN(S(=O)(=O)c2cc(C)ccc2OC)CC1 | 7% | 13% | u | 0% | u
